About 800 (0.28%) of roughly 290,000 compounds were called active.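 Rule for the calls: active = fall in fluorescence gain of 50% or more versus controls, with final raw signal at or below 3038400; inconclusive = same 50% fall but final raw signal above 3038400; inactive = fall in fluorescence gain under 50%.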 Many of the other results were omitted from the sample, so actives are more common in it than they were.
The molecules below were run against CAAX prenyl protease 2 (Saccharomyces cerevisiae (strain ATCC 204508 / S288c)) (UniProt Q03530) (assay: yeast Rce1p protease inhibitors, primary screen, biochemical, fluorescence, cell-free homogeneous (AID 2563)). Conditions: yeast membranes, quenched prenylated peptide cleavage fluorescence.
Sequence of CAAX prenyl protease 2 (Saccharomyces cerevisiae (strain ATCC 204508 / S288c)) (Q03530 whole entry, looked up): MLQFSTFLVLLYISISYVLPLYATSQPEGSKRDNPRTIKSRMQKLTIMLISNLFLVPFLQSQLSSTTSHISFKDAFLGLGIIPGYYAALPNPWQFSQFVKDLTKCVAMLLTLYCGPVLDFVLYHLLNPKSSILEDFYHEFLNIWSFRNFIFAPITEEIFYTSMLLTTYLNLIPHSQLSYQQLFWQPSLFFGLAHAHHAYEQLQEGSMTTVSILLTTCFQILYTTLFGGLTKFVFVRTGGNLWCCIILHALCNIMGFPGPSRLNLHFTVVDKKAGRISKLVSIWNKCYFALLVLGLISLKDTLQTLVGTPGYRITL

SMILES	outcome
CCCCn1c(N)c(N(CCOC)C(=O)COc2c(C)cccc2C)c(=O)[nH]c1=O	inactive
COc1ccc(CCNC(=O)c2ccccc2OCc2ccccc2)cc1	inactive
CCCCOCCCNC(=O)c1ccccc1OCC	inactive
CCCOc1ccccc1C(=O)NCCCC(=O)O	active
O=C(Nc1ccc2nc3n(c(=O)c2c1)CCCC3)c1ccc(Cl)nc1	inactive
O=C(Nc1ccc(S(=O)(=O)N2CCCCC2)cc1)C1CCN(C(=O)c2ccc(F)cc2)CC1	inactive
CC(=O)N(Cc1cccs1)C1CCOC(C)(C)C1 (configuration not stated)	active
O=C(O)CCC(=O)N(Cc1cccs1)Cc1cccs1	inactive
CC1(C)CC(N(Cc2ccccc2)C(=O)Cc2ccccc2)CCO1 (configuration not stated)	inactive
COc1ccccc1CNC(=O)CSc1nc(=O)n(Cc2ccncc2)c2c1CCC2	inactive
Cc1ccccc1C(=O)NCC(c1ccco1)N1CCc2ccccc21 (configuration not stated)	inactive
O=C(NCCS(=O)(=O)N1CCN(c2ccc(F)cc2)CC1)c1ccc2c(c1)OCO2	inactive
N#CCCN(C(=O)COC(=O)c1ccc(S(=O)(=O)N2CCCCCC2)cc1)c1ccccc1	inactive
Cc1ccccc1OCC(=O)Nc1ccc2c(c1)ncn2C	inactive
COc1cc(NC(=O)CSC(=S)N2CCCC2)c(OC)cc1Cl	inactive
CN(C)c1ccc(/C=N/NC(=O)c2ccc(Cn3cc(Br)cn3)o2)cc1	inactive
O=C(O)c1ccc(/C=N/NC(=O)c2ccc(Br)cc2)cc1	inactive
CN(C)c1ccc(/C=N/NC(=O)C(O)c2ccc(Br)cc2)cc1 (configuration not stated)	active
COc1ccc(S(=O)(=O)N2CCCCC2)cc1NC(=O)c1cc([N+](=O)[O-])ccc1N1CCOCC1	inactive
CC1(c2ccc(Cl)cc2Cl)NC(=O)N(CC(=O)Nc2cccnc2Cl)C1=O (configuration not stated)	inactive
COc1ccc(C(CNC(=O)c2cccc(S(=O)(=O)Nc3ccccc3Cl)c2)N2CCOCC2)cc1 (configuration not stated)	inactive
O=C(CCC1CCCCC1)Nc1cc(C(F)(F)F)ccc1N1CCOCC1	inactive
O=C(CN1CCOCC1)Nc1cccc([N+](=O)[O-])c1	inactive

SMILES	outcome
Cc1ccc(S(=O)(=O)CC(=O)Nc2sc(C)c(C)c2C(N)=O)cc1	inactive
CCn1c(=N)n(CC(=O)c2cccc(OC)c2)c2ccccc21	inactive
CCCCOC(=O)Cn1c(=N)n(CCN(CC)CC)c2ccccc21	inactive
CCCCCCCCCCOC(=O)Cn1c(COc2ccc(C)cc2)[n+](C)c2ccccc21	active
Cc1ccc(OCc2nc3ccccc3n2C)cc1	inactive
COc1cccc(OCC(=O)Nc2ccccc2C(N)=O)c1	inactive
CCCCCCCCCCOC(=O)Cn1c(COc2cccc(OC)c2)[n+](C)c2ccccc21	active
Cc1ccc(CC(=O)N(C)CC(=O)N(CC(C)C)c2c(N)n(CC(C)C)c(=O)[nH]c2=O)cc1C	inactive
Cc1ccc(Cc2nnc(SCC(=O)Nc3ccccc3C)[nH]c2=O)cc1	inactive
CC(=O)NC(Cc1c[nH]c2ccccc12)C(=O)NCCc1ccccc1 (configuration not stated)	inactive
CC(=O)NC(Cc1c[nH]c2ccccc12)C(=O)O (configuration not stated)	active
Cc1cccc(C)c1OCC(=O)NC(Cc1c[nH]c2ccccc12)C(=O)O (configuration not stated)	inactive
COc1ccccc1CCC(=O)NNC(=O)c1ccncc1	inactive
O=C(COC(=O)CCOc1ccccc1)Nc1cc(S(=O)(=O)N2CCCCC2)ccc1Cl	inactive
CCN(CC)c1ccc(NC(=O)c2ccc(=O)[nH]c2)cc1S(=O)(=O)Nc1ccc(OC)cc1	inactive
CCOC(=O)c1c(C)oc2cc(Sc3ccccc3)c(O)c(O)c12	inactive
O=C1CCCC(O)=C1N=Nc1ccc(S(=O)(=O)N2CCOCC2)cc1	inactive
O=C1CCCC(O)=C1N=Nc1ccc2ncsc2c1	active
COc1ccc(C(=O)N(Cc2ccccc2)c2ccc(C)cc2)cc1S(=O)(=O)N1CCOCC1	inactive
CC1CC(C)(C)CC2(C1)NC(=O)N(CC(=O)Nc1nccs1)C2=O (configuration not stated)	inactive
COc1ccc(-c2cn3ccc(C)cc3n2)cc1	active
CCN(CC)S(=O)(=O)c1ccc(-c2cn3ccc(C)cc3n2)cc1	inactive
COc1ccc(-c2cn3ccsc3n2)cc1	inactive

SMILES	outcome
Cc1ccc(NC(=O)COC(=O)CNC(=O)c2ccc(Cl)cc2Cl)cc1S(=O)(=O)N1CCOCC1	inactive
C=CCc1cccc(/C=N/NC(=O)COc2ccc(-n3cnnn3)cc2)c1O	active
O=C(COc1ccc(-n2cnnn2)cc1)Nc1ccccc1Cl	inactive
C=CCc1ccccc1OCC(=O)N/N=C/c1ccccc1OCC	inactive
CC(C)CN(C(=O)Cn1c(=O)cnc2ccccc21)C1CCS(=O)(=O)C1 (configuration not stated)	inactive
O=C(NCc1ccc(Cl)cc1)C(=O)NCC1CCCN1S(=O)(=O)c1cccs1 (configuration not stated)	inactive
CCCCN(C(=O)CCNC(=O)NC12CC3CC(CC(C3)C1)C2)c1c(N)n(CCCC)c(=O)[nH]c1=O	inactive
CC(=O)c1ccc(NC(=O)C2CCCN2S(=O)(=O)c2cccs2)cc1 (configuration not stated)	inactive
COc1ccc2c(c1)O/C(=C\c1ccccc1O)C2=O	inactive
Cc1cc(=O)[nH]c(SCc2ccc(Cl)cc2)n1	inactive
Cc1cc(C)nc(SCc2cn3c(C)cc(C)nc3n2)n1	active
COc1ccc(OCc2cn3c(C)cc(C)nc3n2)cc1	inactive
Cc1ccc2nc(SCc3cn4c(C)cc(C)nc4n3)[nH]c2c1	inactive
CCc1cccc(C)c1NC(=O)COC(=O)CNC(=O)c1cccs1	inactive
CCN(CC(=O)Nc1c(F)cccc1F)C(=O)c1ccc(S(=O)(=O)N2CCCCC2)cc1	inactive
Cc1ccc(S(=O)(=O)N2CCCCC2)cc1C(=O)N(C)CC(=O)Nc1cccc(F)c1	inactive
O=C(Nc1ccc(F)c([N+](=O)[O-])c1)C1CCCO1 (configuration not stated)	inactive
CS(=O)(=O)Nc1cccc(C2=NN(S(=O)(=O)c3ccccc3)C(c3cccs3)C2)c1 (configuration not stated)	inactive
CS(=O)(=O)Nc1ccc(C2=NN(S(C)(=O)=O)C(c3cccs3)C2)cc1 (configuration not stated)	active
Cc1ccc(C2CC(c3cccc(NS(C)(=O)=O)c3)=NN2S(C)(=O)=O)cc1 (configuration not stated)	inactive
Cc1ccc(CN2CCN(c3ccccc3Cl)CC2)o1	inactive

From PubChem BioAssay AID2563 (Broad Institute, 2010)
